A number with no mark means an inactive call. Records with an inconclusive call do not appear. Calls of active or inactive are those of the source. Unless noted, calls follow the shape of the dose curve; as a rule, active = well fitted curve in the direction sought with a large enough effect; inconclusive = small, poorly fitted or top-dose-only effect, or another doubt; inactive = no such curve, though single readings can be large; an effect the other way counts as inactive or inconclusive.

The test system of assay [1] is CASKI. Put plainly: Primary qHTS to identify gynecologic anti-cancer compounds using libraries of approved drugs and bioactive compounds (AID 1345084). Also: nearly all actives have a fitted effect of over 55% in size. Also: potency is read from the fitted curve at half-maximal effect. As to conditions: Gynecologic cancer cell panel viability, ATPlite luminescence, 48 h; series mostly up to 57.5 µM. A digest of the protocol: (§1)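 Cytotoxicity screen measuring ATP content by luciferase luminescence. Each compound is applied at five concentrations for 48 h at 37 C with 5% CO2.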
For orientation: qHTS replaces the single test concentration by a dilution series.

In assay [2] the test system is Es-2. Described as above. The note with it: Gynecologic cancer cell panel viability, ATPlite luminescence, 48 h; series mostly up to 57.5 µM. The procedure, abridged:
as §1
On the technique in general: ATP-based viability assays read luminescence as a measure of living cells.

The test system of assay [3] is HeLa. The assay is described as above. As to conditions: Gynecologic cancer cell panel viability, ATPlite luminescence, 48 h; series mostly up to 57.5 µM. A digest of the protocol: as §1
Assay [4] has as its system Hek293T. The description is as above. The note with it: Gynecologic cancer cell panel viability, ATPlite luminescence, 48 h, control line for the selectivity index; series mostly up to 57.5 µM. A digest of the protocol:
as §1

Assay [5] concerns JEG-3. Described as above. As to conditions: Gynecologic cancer cell panel viability, ATPlite luminescence, 48 h; series mostly up to 57.5 µM. A digest of the protocol:
as §1

Assay [6] relates to OV90. The assay is described as above. The note with it: Gynecologic cancer cell panel viability, ATPlite luminescence, 48 h; series mostly up to 57.5 µM. The procedure, abridged:
as §1

In assay [7] the test system is Tov-21-G. The assay is described as above. As to conditions: Gynecologic cancer cell panel viability, ATPlite luminescence, 48 h; series mostly up to 57.5 µM. The procedure, abridged:
as §1

Assay [8] concerns C33A. The assay is described as above. As to conditions: Gynecologic cancer cell panel viability, ATPlite luminescence, 48 h; series mostly up to 57.5 µM. The procedure, abridged:
as §1

For assay [9], the system named is SKOV3. Described as above. As to conditions: Gynecologic cancer cell panel viability, ATPlite luminescence, 48 h; series mostly up to 57.5 µM. The procedure, abridged: as §1
For assay [10], the system named is Tov112D. The assay is described as above. The note with it: Gynecologic cancer cell panel viability, ATPlite luminescence, 48 h; series mostly up to 57.5 µM. A digest of the protocol:
as §1

Assay [11] can be described thus: Drug repurposing screens with cells derived from glioblastoma tumor samples (AID 1345199). Also: nearly all actives have a fitted effect of over 40% in size. Also: potency is read from the fitted curve at half-maximal effect. As to activity, negative = cell killing: % is scaled to controls: 0 for no effect and ±100 for the full control effect. The note with it: GBM patient neurospheres viability, ATP luminescence, 48 h. The procedure, abridged: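 Four patient lines of CD133+ GBM neurospheres were screened at several concentrations; hits were retested in those lines plus three slower-growing GBM lines, using 48-hour treatment and ATP-based viability.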

Assay [12] in a line: qHTS assay for small molecule activators of the human pregnane X receptor (PXR) signaling pathway (AID 720659; call rule not given here; also: 0% is about no effect).
Assay [13] relates to PA-1. Put plainly: Primary qHTS to identify gynecologic anti-cancer compounds using libraries of approved drugs and bioactive compounds (AID 1345084). Also: nearly all actives have a fitted effect of over 55% in size. Also: potency is read from the fitted curve at half-maximal effect. The note with it: Gynecologic cancer cell panel viability, ATPlite luminescence, 48 h; series mostly up to 57.5 µM. The procedure, abridged: as §1
Assay [14] in a line: qHTS assay to identify inhibitors of the type 1 interferon - major histocompatibility complex class I in skeletal muscle: Counter screen cell viability and HiBit confirmation (AID 1347412). Also: potency is read from the fitted curve at half-maximal effect; nearly all actives have a fitted effect of over 60% in size. The note with it: iHSKM muscle cells + IFN-b, HiBiT or CellTiter-Glo, 24 h. A digest of the protocol: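 Luminescence read-out: Nano-Glo HiBiT lytic signal from C-terminally HiBiT-tagged HLA-B in CRISPR-edited human myoblasts, plus CellTiter Glo ATP as viability counter screen. IFN-beta 4.0 ng/ml; 24 hrs treatment at 37 C, 5% CO2.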

The subject of assay [15] is CAOV3. Put plainly: Primary qHTS to identify gynecologic anti-cancer compounds using libraries of approved drugs and bioactive compounds (AID 1345084). Also: nearly all actives have a fitted effect of over 55% in size. Also: potency is read from the fitted curve at half-maximal effect. As to conditions: Gynecologic cancer cell panel viability, ATPlite luminescence, 48 h; series mostly up to 57.5 µM. The procedure, abridged: as §1
The mark [16] stands for this setting: at 45.9 µM (top of the series), tumour line B.
[17] abbreviates: at 45.9 µM (top of the series), tumour line D.
Setting [18] is: at 46.1 µM (top of the series), tumour line C.

On to `CN(C[C@@H]1COCCO1)S(=O)(=O)Nc1ccc2ccc3ncc(-c4cnn(C)c4)cc3c(=O)c2c1`, for which the Potency result in assay [1], in assay [2], in [4], in [5] and in assay [6] was “inactive” each time. For the same compound, the values for the Potency in [3] and in assay [7] were 12.6 µM (active) and 20 µM (active), respectively.
Consider `CCn1cc(C(=O)O)c(=O)c2ccc(C)nc21`, for which the Potency result in assay [8], in assay [1], in assay [2], in assay [3], in assay [4] and in [5] was “inactive” each time. Further, the Potency result in assay [6], in assay [9], in assay [7] and in assay [10] was “inactive” throughout. Also, the activity, negative = cell killing in assay [11] (setting [16]) was -0.634%; in [11] (setting [17]), -3.73%; in [11] (setting [18]), -15.1%. Further, the call in assay [12] was inactive.
For `Cc1cccc(Nc2nc(-c3ccncc3)cs2)c1`, the Potency result in assay [8], in assay [2], in [3] and in assay [7] was “inactive” throughout.
For the compound `NC(=O)c1ccc2nc(-c3ccc(Oc4ccc(Cl)cc4)cc3)[nH]c2c1`, the Potency result in assay [1], in [4], in assay [5] and in [10] was “inactive” throughout. The Potency in assay [13] is 15.8 µM (active).
Turning to `CN(C)Cc1ccc(-c2nc3cccc4c3n2CCNC4=O)cc1`, the Potency entry in assay [8], in assay [1], in assay [3], in [5], in assay [6] and in assay [9] was “inactive” throughout. The Potency entry in [10] was “inactive”.
As for `CC(=O)N(C)C1(c2ccccc2)CCN(CCC[C@]2(c3ccc(Cl)c(Cl)c3)CCCN(C(=O)c3ccccc3)C2)CC1`, the Potency in assay [1] and in assay [9] was 22.4 µM (active) each time.
With `C=C1C(=O)[C@@]23C(CC[C@@H]1[C@H]2O)[C@@]12CO[C@]3(O)[C@@H](O)[C@@H]1C(C)(C)CC[C@@H]2O` (some centres undefined), the Potency was 28.2 µM (active) in assay [8], 28.2 µM (active) in assay [4], 8.83 µM (active) in assay [14] (HiBiT) and 35.2 µM (active) in assay [14] (Viability). Further, the Potency entry in assay [3], in assay [6] and in assay [10] was “inactive” in each case.
In the case of `CC(C)(C)Cn1c(N)nc2ccc(-c3[nH]c(C(C)(C)C)nc3-c3ccc(F)cc3)nc21`, the Potency result in [8], in [2], in assay [3], in assay [5], in [13] and in [7] was “inactive” each time. The Potency result in assay [10] is “inactive”.
`CN1C[C@H]2c3ccccc3Oc3ccc(Cl)cc3[C@@H]2C1`: the Potency entry in assay [8], in assay [1], in [3], in assay [5], in assay [13] and in assay [7] was “inactive” each time. The Potency result in assay [10] is “inactive”. The activity, negative = cell killing in assay [11] (setting [16]) is -17.5%. Further, the Potency in assay [11] (tumour line A) was 10 µM (active).
Turning to `COc1cc2nc(-c3ccc(N4CCN(C)CC4)cc3)nc(NCCN3CCOCC3)c2cc1OC`, the Potency result in assay [8], in assay [2], in [3], in assay [4], in [5] and in assay [10] was “inactive” each time. In addition, in assay [13], the Potency was 15.8 µM (active).
Regarding `CC(=O)O[C@]1(C(C)=O)CC[C@H]2[C@@H]3C=C(Cl)C4=CC(=O)[C@@H]5C[C@@H]5[C@]4(C)[C@H]3CC[C@@]21C`, the Potency result in assay [8], in assay [1], in assay [2], in assay [4], in assay [5] and in [6] was “inactive” in each case. The Potency result in assay [13], in assay [9], in assay [7] and in assay [10] was “inactive” in each case. Besides, the activity, negative = cell killing in [11] (setting [16]) is -17.9%; in assay [11] (setting [17]), -23%; in [11] (setting [18]), 2.8%. Besides, the compound was called inactive in assay [12].
Take `NC(=O)c1cnc(-c2ccc(C3(N)CCC3)cc2)c(-c2ccccc2)c1`: the Potency result in assay [2], in assay [3], in assay [4], in assay [5] and in assay [10] was “inactive” each time. Further, the Potency in [9] is 28.2 µM (active).
As to `CC(C)C(=O)Oc1ccc(CO)cc1[C@H](CCN(C(C)C)C(C)C)c1ccccc1`, the Potency result in assay [1], in assay [2], in [3], in assay [4], in assay [5] and in [6] was “inactive” in each case. Further, the Potency result in assay [13], in assay [9], in assay [7] and in assay [10] was “inactive” each time.
In the case of `CC(C)n1nc(-c2ccc3oc(N)nc3c2)c2c(N)ncnc21`, the Potency was 2.24 µM (active) in assay [1]; 12.6 µM (active) in [3]; 0.316 µM (active) in assay [4]; 0.316 µM (active) in assay [6]; 0.316 µM (active) in assay [7]; 0.0991 µM (active) in assay [14] (HiBiT).
With `Cc1ccn(-c2ccc(-c3ncco3)cc2)c(=O)c1-c1ccc2nc(N)ncc2c1`, the Potency entry in [15], in assay [3], in assay [4], in assay [5], in assay [6] and in [10] was “inactive” each time. The figures for the Potency in [13], in [9] and in assay [7] were 11.2 µM (active), 3.55 µM (active) and 11.2 µM (active), respectively.
